According to PubChem BioAssay (NCI):
This is part of a sample that, as a whole, favours compounds with a hit. Of some 83,000 tested, about 20% had one in any assay.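 Step 1: grow cells in 96-well plates. Step 2: add test compound at a single concentration. Step 3: incubate 48 h. Step 4: record percent growth.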 Values without a mark were called inactive. Activity calls are given as the source filed them.

The molecules below were run on SK-MEL-2 melanoma (assay: NCI-60 one-dose screen, 48 h (100 = growth as untreated, 0 = no growth, -100 = all killed)). Details: 10 µM unless noted.
Method: Growth inhibition of the SK-MEL-2 human tumor cell line is measured as a screen for anti-cancer activity. Cells are grown in 96 well plates and exposed to the test compound for 48 hours. Compounds are tested at a single concentration, which is 10^-5 M for most compounds. The reported endpoint is percent growth (GI% or GIPRCNT), where numbers from 0 - 100% represent growth inhibition, and numbers from -100% - 0 represent cell death. For example, a value of 40 represents 60% growth inhibition. A value of 0 means no net growth occurred over the course of the experiment. A value of -40 indicates 40% of cells at the beginning of the experiment died by the end of the experiment. A value of -100 means all cells are dead at the end of the experiment.
NCI-60 Human Tumor Cell Lines Screen was performed using the standard one-dose NCI protocol, which is described in more detail at https://dtp.cancer.gov/discovery_development/nci-60/default.htm.
Compounds with GIPRCNT values below 10 were considered active. Activity score was based on GIPRCNT using the following formula: […]
Score is 0 for GIPRCNT values of 100 or above, 50 for GIPRCNT values of 0, and 100 for GIPRCNT values of -100.
In the case of `C=C1C(=O)O[C@H]2[C@H]1CC/C(Cn1cc(-c3cc(C(F)(F)F)cc(C(F)(F)F)c3)nn1)=C\CC[C@@]1(C)O[C@@H]21`, the growth is reported as -84.1% (active). For `Cc1cscc(C)c1=S`, the growth was 11.9%. `N#Cc1c(N2CCOCC2)nc(=S)[nH]c1-c1ccccc1` was tested, and the growth was 41.8%. With `O=c1[nH]c(-c2ccc(Cl)cc2)cn1-c1ccc(-n2cc(-c3ccc(Cl)cc3)[nH]c2=O)cc1` the growth was 95.9%. In the case of `CCCCCCCC/C=C\CCCCCCCCOc1ccccc1CC(=O)NCC[N+]1(C)CCCCC1`, the growth is reported as 88.2%. In the case of `Cc1ccc(/C=C2\CN(C(=O)C(Cl)Cl)C/C(=C\c3ccc(C)cc3)C2=O)cc1`, the growth is reported as -5.43% (active). In the case of `Clc1ccc(-c2nc(-c3c[nH]c4ncccc34)cs2)cc1`, the growth is reported as 72% [100 µM]. `CCOC(=O)c1c(-c2ccc(Cl)cc2)c(C#N)c2c(C#N)c(N)nn2c1N` showed a growth of 52.5%. With `NC(=S)N/N=C/c1cn(-c2ccccc2)nc1-c1cc2ccccc2oc1=O` the growth was 39.2%. `COc1ccc(C2=C/C(=C\c3ccc(Cl)cc3)C(=O)N2/N=C/c2ccc(Cl)cc2)cc1` showed a growth of 107%. With `COc1cc(-c2nc(SCCC(C)C)nc(N3CCOCC3)c2C#N)cc(OC)c1OC` the growth was 116%. Molecule `O=C(CSc1nc2ccc([N+](=O)[O-])cc2[nH]1)Nc1cccc([N+](=O)[O-])c1` has a growth of 49.2%. For `O=C(Nc1cccc(NC(=O)C2CCCCC2)c1)c1ccccn1`, the growth was 100%. In the case of `COc1ccc2nc3ccccc3c(NCc3ccccc3)c2c1`, the growth is reported as 47.9%. Work on `C=CC(=O)N1CCN(c2ccc3cccc(NC(=O)c4cnc(C)cn4)c3n2)CC1` yielded a growth of 29.7%. `Cc1ccc(S(=O)(=O)n2cc(C3C(Cl)C(=O)N3c3ccc(N4CCOCC4=O)cc3)c3ccccc32)cc1` (stereo not given) was tested, and the growth was 74.7%. With `CCC(CC)(N(CC(=O)O)CC(=O)O)C(CC)(CC)N(CC(=O)O)CC(=O)O` the growth was 112%. For `C#CCOc1cccc(-c2ncc3cc(NC(=O)CCl)ccc3n2)c1`, the growth was 22.7%. Molecule `COc1ccc(-c2ccc(=O)oc2C#Cc2cc(OC)c(OC)c(OC)c2)cc1O` has a growth of 29.6%. `N#C/C(=C\c1ccc(Br)cc1)c1cc2ccccc2[nH]1` gave a growth of 114%. In the case of `COc1cc(C(=O)c2c(N)ncn2-c2ccccc2)cc(OC)c1OC`, the growth is reported as 104%. For `COc1ccccc1NC(=O)c1ccc(/C=C/C(=O)c2nccn2C)cc1`, the growth was -27.4% (active). Molecule `O=C(N/N=C/c1ccc(Cl)cc1Cl)c1ccc2nc(-c3ccc(Cl)cc3)[nH]c2c1` has a growth of 38.9%. In the case of `COc1cc(/C=C2\C(=O)N(c3c(Cl)cccc3Cl)c3ccccc32)cc(OC)c1OCCCCCCn1c2ccccc2c(=O)c2ccccc21`, the growth is reported as 96.2%. In the case of `CC(=O)c1c(Nc2ccc(F)c(F)c2F)[nH]c2c(F)cc(F)cc2c1=O`, the growth is reported as -52.6% (active). With `COc1cc(OC)cc(C2C(C#N)=C(N)Oc3c2ccc2ccc(O)cc32)c1` (stereo not given) the growth was 21.3%. Work on `Cc1cc(N2CCCCC2)nc(N2CCN(CC(=O)Nc3ccc4c(ccn4Cc4ccccc4)c3)CC2)n1` yielded a growth of 65.6%. `NC(CSC(c1ccccc1)(c1ccccc1)c1ccc2c(c1)OCO2)C(=O)O` (stereo not given) was tested, and the growth was -14.6% (active). In the case of `Cc1ncc(C(=O)Nc2ccc(CN3CCN(C)CC3)c(C(F)(F)F)c2)cc1C#Cc1cnc(N)c2ccncc12`, the growth is reported as -55.8% (active). `N#CC(C#N)N=Nc1ccc(Cl)cc1Cl` was tested, and the growth was 99.9%. `COc1ccc(-c2nnc(SCC(=O)Nc3ccc(/C(C)=N\O)cc3)n2-c2ccccc2)cc1OC` gave a growth of 57.6%. `Oc1c(I)cc(-c2nc3ccccc3s2)cc1CN(Cc1ccccn1)Cc1ccccn1` was tested, and the growth was 14.8%. In the case of `CN1CCN(c2ccc(NC(=O)c3cncnc3Nc3ccc4c(ccn4Cc4cccc(F)c4)c3)cc2)CC1`, the growth is reported as 98.1%. Molecule `C/C(C=O)=C\c1ccc2c(c1)OCO2` has a growth of 109%. `CCOC(=O)Nc1nc2ccc(SCC(C)C)cc2s1` gave a growth of 33.1%. `CCOC(=O)c1c(C)nc2c(c1N)CC(=O)N2Cc1cc(OC)c(OC)c(OC)c1` showed a growth of 27%. `CN(CCC#N)c1ccc(/C=C2\NC(=O)NC2=O)cc1` was tested, and the growth was 100%. With `Cn1c(=O)c2c(c3ccccc31)OC(N)=C(C#N)C21C(=O)c2ccccc2C1=O` the growth was 107%. Work on `CN1CCN(Cc2cc(NC(=O)c3cccc(C#Cc4cccc5[nH]nc(N)c45)c3)cc(C(F)(F)F)c2)CC1` yielded a growth of 17.8%. `CCN1CCN(CC(=O)Nc2nc3ccc(NCc4ccc(Br)cc4)cc3s2)CC1` gave a growth of 55.4%.
